Source: PubChem BioAssay (several laboratories)
TcdB GH inh: inhibitors of Clostridioides difficile toxin B glycohydrolase. actives 0.24% (n = 350,000). AID 652162. TcdB glycohydrolase enzymatic assay, plate reader. P18177. inhibition, % at 9.99 µM; in the data active means inhibition above about 10%
Target sequence (P18177 whole entry, looked up): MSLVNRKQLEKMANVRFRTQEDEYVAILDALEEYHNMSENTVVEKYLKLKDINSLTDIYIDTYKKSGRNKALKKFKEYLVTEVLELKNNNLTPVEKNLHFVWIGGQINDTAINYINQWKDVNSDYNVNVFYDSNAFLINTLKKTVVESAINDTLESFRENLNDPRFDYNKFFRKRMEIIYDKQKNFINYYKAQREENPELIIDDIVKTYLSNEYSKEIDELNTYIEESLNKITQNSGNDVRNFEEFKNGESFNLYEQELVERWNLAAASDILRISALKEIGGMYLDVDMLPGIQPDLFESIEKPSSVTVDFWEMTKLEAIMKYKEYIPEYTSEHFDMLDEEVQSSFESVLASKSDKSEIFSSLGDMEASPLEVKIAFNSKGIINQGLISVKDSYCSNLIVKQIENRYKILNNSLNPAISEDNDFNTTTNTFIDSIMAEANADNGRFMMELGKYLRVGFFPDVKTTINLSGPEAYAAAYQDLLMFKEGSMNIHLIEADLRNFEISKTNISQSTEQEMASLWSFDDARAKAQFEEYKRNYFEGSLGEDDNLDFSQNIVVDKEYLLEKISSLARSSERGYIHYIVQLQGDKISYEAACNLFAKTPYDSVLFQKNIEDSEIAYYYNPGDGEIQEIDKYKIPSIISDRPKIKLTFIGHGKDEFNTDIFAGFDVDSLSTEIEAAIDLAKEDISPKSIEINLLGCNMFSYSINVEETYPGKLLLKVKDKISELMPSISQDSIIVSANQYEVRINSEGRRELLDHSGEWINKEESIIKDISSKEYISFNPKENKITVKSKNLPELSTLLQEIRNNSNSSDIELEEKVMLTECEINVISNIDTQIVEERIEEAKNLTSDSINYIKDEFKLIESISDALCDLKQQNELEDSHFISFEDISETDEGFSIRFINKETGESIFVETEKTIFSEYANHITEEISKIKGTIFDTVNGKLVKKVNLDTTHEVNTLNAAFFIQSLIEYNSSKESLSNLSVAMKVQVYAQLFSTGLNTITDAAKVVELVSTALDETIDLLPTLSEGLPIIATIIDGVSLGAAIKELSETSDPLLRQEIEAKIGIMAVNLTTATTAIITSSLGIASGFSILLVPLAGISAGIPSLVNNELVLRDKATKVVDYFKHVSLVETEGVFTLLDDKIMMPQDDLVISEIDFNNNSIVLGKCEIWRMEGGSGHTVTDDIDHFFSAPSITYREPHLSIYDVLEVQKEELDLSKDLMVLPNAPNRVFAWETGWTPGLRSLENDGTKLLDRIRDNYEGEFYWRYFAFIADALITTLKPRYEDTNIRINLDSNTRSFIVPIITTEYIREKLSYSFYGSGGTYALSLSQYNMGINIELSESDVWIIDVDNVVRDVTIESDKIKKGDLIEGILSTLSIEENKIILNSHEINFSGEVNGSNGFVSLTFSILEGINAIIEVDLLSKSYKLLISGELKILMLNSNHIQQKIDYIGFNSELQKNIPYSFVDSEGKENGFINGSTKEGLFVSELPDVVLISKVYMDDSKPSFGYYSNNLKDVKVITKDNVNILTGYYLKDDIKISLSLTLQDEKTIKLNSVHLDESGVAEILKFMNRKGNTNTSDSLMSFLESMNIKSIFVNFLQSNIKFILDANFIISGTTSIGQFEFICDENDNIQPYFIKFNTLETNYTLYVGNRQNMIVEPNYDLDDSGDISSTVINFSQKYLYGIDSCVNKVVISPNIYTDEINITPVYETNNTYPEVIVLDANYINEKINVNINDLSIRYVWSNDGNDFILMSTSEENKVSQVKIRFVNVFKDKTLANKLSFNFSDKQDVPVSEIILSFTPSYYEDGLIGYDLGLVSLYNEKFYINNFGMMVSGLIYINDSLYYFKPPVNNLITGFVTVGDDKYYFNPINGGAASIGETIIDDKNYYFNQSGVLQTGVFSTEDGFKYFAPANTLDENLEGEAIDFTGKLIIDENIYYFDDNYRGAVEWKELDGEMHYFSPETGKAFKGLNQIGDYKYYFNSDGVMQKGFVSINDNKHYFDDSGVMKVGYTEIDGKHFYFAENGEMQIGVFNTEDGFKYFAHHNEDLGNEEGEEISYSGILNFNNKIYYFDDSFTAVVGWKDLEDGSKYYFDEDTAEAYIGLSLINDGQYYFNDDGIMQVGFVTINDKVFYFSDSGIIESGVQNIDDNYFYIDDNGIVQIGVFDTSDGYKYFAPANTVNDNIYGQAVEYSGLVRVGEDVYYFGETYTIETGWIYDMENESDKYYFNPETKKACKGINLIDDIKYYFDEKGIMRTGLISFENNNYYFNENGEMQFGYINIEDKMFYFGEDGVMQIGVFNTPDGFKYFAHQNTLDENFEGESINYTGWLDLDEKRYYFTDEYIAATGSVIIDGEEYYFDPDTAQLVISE
VHR inh abs: DUSP3 (human) phosphatase inhibition | P51452 | recombinant VHR phosphatase, pNPP absorbance | inhibition, % at 13.3 µM | actives 0.52% (n = 290,000) | AID 1654; in the data active means inhibition above about 50%
BH1578 lux ind: induces V. cholerae light production without autoinducers; V. cholerae BH1578 lux reporter, luminescence, 6 h; activation, % at 18.7 µM; actives 0.16% (n = 350,000); AID 588436; in the data active means activation mostly above about 9.7%, no sharp cut-off
SARS 3CLpro inh: SARS-CoV 3CLpro protease inhibition. P0C6X7. AID 1706. recombinant SARS-CoV 3CLpro, quenched FRET peptide cleavage. inhibition, % at 6 µM. actives 0.14% (n = 290,000); in the data active means inhibition above about 12%
CCHF vOTU inh: blocks the CCHF virus ovarian tumor domain protease; CCHFV vOTU protease, Pep-AMC fluorescence; actives 0.55% (n = 370,000); inhibition, % at 11.5 µM; AID 651958; in the data active means inhibition above about 30%
SSB-PriA inh: inhibitors of Klebsiella pneumoniae PriA binding to SSB C-terminal tail. AlphaScreen SSBct-PriA binding, biotinylated peptide. actives 0.6% (n = 430,000). inhibition, % at 33 µM; in the data active means inhibition mostly above about 37%, no sharp cut-off; inactive means mostly below about 20%
Numbers stand for hits; i = inactive; nt = not tested or not shown. In the library only some 1.3% were active in any assay of this set; here they are far more common.

SMILES | TcdB GH inh | VHR inh abs | BH1578 lux ind | SARS 3CLpro inh | CCHF vOTU inh | SSB-PriA inh
O=C(C1=C[C@H](c2ccc(Br)cc2)C[C@H](OCc2ccc(CO)cc2)O1)N1CCN(Cc2ccccc2)CC1 | i | nt | nt | nt | nt | nt
CCN(CC)C(=O)N1CCN(S(=O)(=O)c2ccc(F)cc2)CC1 | nt | nt | nt | nt | nt | i
Oc1cccc2c(NC(=S)Nc3ccc(SC(F)F)cc3)cccc12 | i | i | i | i | i | 47.8
Cc1cccc(OCC(=O)NCCN2CCN(c3ccc(F)cc3)CC2)c1 | nt | nt | nt | nt | nt | i
O=C(NCC[C@H](O)C1CCOCC1)c1c(F)cccc1F | nt | nt | nt | nt | nt | i
Cc1ccc(-n2ncc3c(C)nn(CC(=O)NCc4ccc5c(c4)OCO5)c(=O)c32)c(C)c1 | nt | nt | nt | nt | nt | i
CN(C)c1ccc(/C=C(\NC(=O)c2ccccc2)C(=O)NCCCn2ccnc2)cc1 | i | i | i | i | i | 39
COC(=O)C(C(=O)OC)C(CC(=O)c1ccc(Br)cc1)c1ccccc1 (stereo not drawn) | 14 | nt | i | nt | i | i
CCCn1c(C)cc(C(=O)COc2ccc(C)nc2[N+](=O)[O-])c1C | i | 53.8 | i | i | i | i
COC(=O)c1ccc(CSc2nc3cc(-c4ccccc4)sc3c(=O)n2C)o1 | nt | nt | nt | nt | nt | i
COc1ccccc1N(C)S(=O)(=O)c1ccc(Cl)c(C(=O)NNC(=O)c2ccccc2O)c1 | i | i | i | i | i | i
O=C(NCc1ccsc1)c1cc2ccccc2oc1=O | nt | nt | nt | nt | nt | i
COc1ccc(-n2c(-c3ccc(F)cc3)cnc2SCC(=O)NCc2ccco2)cc1 | nt | i | i | i | i | 49
O=S(=O)(c1ccccc1)N1CCN(Cc2nc(-c3ccccc3)cs2)CC1 | nt | nt | nt | nt | nt | i
CC(C)Oc1ccccc1C=NNc1ccccc1[N+](=O)[O-] | nt | nt | nt | nt | nt | 82
Cc1cc(=O)[nH]c(-n2nc(-c3cccs3)cc2NC(=O)C(=O)c2c[nH]c3ccccc23)n1 | nt | nt | nt | nt | nt | i
O=C1C(=NS(=O)(=O)c2cccs2)C([n+]2cccc(Cc3ccccc3)c2)=C([O-])c2ccccc21 | nt | nt | nt | nt | nt | i
O=c1[nH]c(Nc2ccc(F)cc2)cc2ccccc12 | i | i | i | i | 105 | i
O=C(CC1CC2CCC1C2)Nc1nc(-c2ccccn2)cs1 (stereo not drawn) | i | i | i | i | i | i
Cc1cccc(NC(=O)Cn2nc(C(C)C)c3cnn(C(C)(C)C)c3c2=O)c1C | nt | nt | nt | nt | nt | i
COc1ccc2c(c1)CCCC2(O)CNC(=O)COc1cccc2c1OC(C)(C)C2 (stereo not drawn) | nt | nt | nt | nt | nt | i
COCC(=O)Nc1ccc(Nc2ccc(-n3cccn3)nn2)cc1 | nt | nt | nt | nt | nt | 83
CCOc1ccccc1NC(=O)CNC(=O)N1CC(=O)Nc2ccccc21 | i | 51.2 | i | i | i | i
Cc1ccc(S(=O)(=O)Nc2ccccc2C(N)=O)cc1 | nt | i | i | i | i | i
CCc1ccc(-n2c(SCC(=O)Nc3ccc(Br)cc3)nc3c(-c4ccccc4)cn(C)c3c2=O)cc1 | nt | nt | nt | nt | nt | i
SMILES | TcdB GH inh | VHR inh abs | BH1578 lux ind | SARS 3CLpro inh | CCHF vOTU inh | SSB-PriA inh
CCCOc1ccc2oc(=O)c3c(c2c1)CCCN3C(=O)CN1CCN(c2ncccn2)CC1 | nt | 55.6 | i | i | i | i
CCOc1ccccc1C(=O)Nc1cccc(-c2cn3ccsc3n2)c1 | nt | nt | nt | nt | nt | i
Cc1ccc(C)c(CC(=O)Nc2ccc(Cl)cc2C(=O)c2ccccc2Cl)c1 | nt | nt | nt | nt | nt | i
Cc1ccccc1-n1nc(C)c(C=O)c1C | nt | nt | nt | nt | nt | i
COc1ccc(Br)c(C(=O)N2CCN(c3ccc(-n4cncn4)nn3)CC2)c1 | nt | nt | nt | nt | nt | i
CC(C)n1nnc(-c2ccc(C(=O)Nc3nc(-c4ccccn4)cs3)cc2)n1 | nt | nt | nt | nt | nt | 74.4
CC(Oc1ccc(F)cc1)C(=O)Nc1nc(-c2ccccn2)cs1 (stereo not drawn) | i | nt | i | nt | i | 57.3
COc1cc(N)c(C(=O)c2nccc3cc(OC)c(OC)cc23)cc1OC | i | i | i | i | i | i
COc1ccc(CN=Cc2c(C(=O)O)[nH]c3ccccc23)cc1 | i | i | i | i | i | i
O=C(Nc1ccc(O)cc1)c1ccc2c(c1)C(=O)N(Cc1ccco1)C2=O | 16.4 | i | i | i | i | i
CCc1ccc(CNCCc2c[nH]c3ccccc23)cc1 | i | i | i | i | i | i
CCOC(=O)CC(C)=NNc1ccc([N+](=O)[O-])cc1[N+](=O)[O-] | nt | nt | nt | nt | nt | 47
Cc1cc(C)cc(OCCNS(=O)(=O)c2cc([N+](=O)[O-])ccc2Cl)c1 | nt | nt | nt | nt | nt | 36
Cc1ccc(CS(=O)(=O)CCC(=O)NCCN2CCCCC2C)cc1 (stereo not drawn) | nt | i | i | i | i | i
CCC(=O)Nc1ccc2c(c1)OC[C@H](C)N(C(=O)NC(C)C)C[C@H](C)[C@H](OC)CN(C)C2=O | 13 | nt | nt | nt | nt | nt
CCSc1ccccc1C(=O)Nc1nc(-c2ccc(OC)c(OC)c2)cs1 | nt | nt | nt | nt | nt | i
COCCCNC(=S)N(CCO)Cc1cc2cc3c(cc2[nH]c1=O)OCO3 | i | 52 | i | i | i | i
COc1ccc(C(=O)N2CCCC2(C)C(=O)O)cc1C(F)(F)F (stereo not drawn) | i | nt | i | nt | i | nt
O=C(NCC(c1cccc2ccccc12)N1CCCC1)C(=O)Nc1ccc2c(c1)OCCO2 (stereo not drawn) | nt | nt | nt | nt | nt | 48.0
COc1ccc(-c2nc3ccc([N+](=O)[O-])cc3[nH]2)cc1 | 14 | i | i | i | i | i
COc1cc(OC)cc(C(=O)N2c3ccccc3N3C(c4c(C)cc(C)cc4C)=NON23)c1 | nt | nt | nt | nt | nt | i
O=C(Cl)c1cc(Cl)ccn1 | nt | nt | nt | nt | nt | 83
O=C(NCCOc1ccc(-c2ccccn2)nn1)c1ccccc1C(F)(F)F | nt | nt | nt | nt | nt | 95
Cc1ccc(NC(=O)C2C3C=CC4(O3)C2C(=O)N(CCCN2CCCC2)C4C(=O)NC2CCCCC2)cc1Cl (stereo not drawn) | i | 52.9 | i | i | i | i
O=C(CSc1nc(=O)n(CCN2CCOCC2)c2c1CCCC2)Nc1ccccc1Cl | i | nt | i | nt | i | nt
SMILES | TcdB GH inh | VHR inh abs | BH1578 lux ind | SARS 3CLpro inh | CCHF vOTU inh | SSB-PriA inh
Cc1csc(N=Nc2ccc(N(C)C)cc2)[n+]1[O-] | 13 | nt | i | nt | i | nt
COc1ccc(Nc2ccc([N+](=O)[O-])cc2[N+](=O)[O-])cc1 | nt | i | i | i | i | 42.7
Cc1[nH][nH]c(=O)c1C(c1ccc(-c2ccc(C(=O)O)cc2)o1)c1c(C)[nH][nH]c1=O | i | i | i | i | i | i
Cc1cc(C)cc(NC(=O)CSc2ccc(-c3sc(-c4cccnc4)nc3C)nn2)c1 | nt | nt | nt | nt | nt | i
O=C(Nc1nnc(S(=O)(=O)N2CCCCCC2)s1)c1ccccc1 | i | i | i | i | i | 101
O=C(Cn1nc(-c2cccs2)c2sc(N3CCOCC3)nc2c1=O)Nc1ccc(Cl)cc1 | nt | nt | nt | nt | nt | i
Cc1cc(C)c(C)c(S(=O)(=O)N2C(=S)NC(=O)C2Cc2ccccc2)c1C (stereo not drawn) | nt | nt | nt | nt | nt | i
O=C(CSc1nc2ccccc2[nH]1)NC1CCCc2ccccc21 (stereo not drawn) | 13 | i | i | i | i | i
O=C(Nc1nc(-c2ccccn2)cs1)C1CC1 | i | i | i | i | i | 104.2
Cc1cc(C)c(C)c(OCC(O)CN2CC(C)CC(C)C2)c1 (stereo not drawn) | nt | nt | nt | nt | nt | i
CSc1cccc(NC(=O)Cn2c(=O)nc(-c3ccccc3F)c3cc(Cl)ccc32)c1 | nt | nt | nt | nt | nt | i
Cc1ccc(C(=O)NCCCNC(=O)c2ccco2)cn1 | i | 56 | i | i | i | i
COc1ccccc1N1CCN(C(=O)/C=C/c2ccccc2)CC1 | nt | 53 | i | i | i | i
O=C(Nc1ncnc2c1CCC2)c1cccc(F)c1 | nt | nt | nt | nt | nt | i
COCCNC(=O)NC12CC3CC(CC(C3)C1)C2 | i | i | i | i | i | i
